Unmarked numbers belong to inactive results.
Each molecule was assayed on Pseudomonas aeruginosa PA14 wild type (assay: respiration area under curve with compound as sole nitrogen source, 24 h (OmniLog AUC (arbitrary units)); higher = more respiration / better utilisation as nitrogen source, active = 2000 or more).
Experimental: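 Biolog Phenotype MicroArray plates PM6-PM8: each di/tripeptide is the sole nitrogen source (IF-0 medium with succinate/ferric citrate and dye mix A). Tetrazolium reduction was read in the OmniLog every 15 min for 24 h at 37°C and summarised as area under the respiration curve (arbitrary units). The paper counts values below 2000 as no respiration and above 8000 as solid respiration. Replicate datasets are averaged.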

Row | SMILES | respiration area under curve
1 | CSCC[C@H](N)C(=O)N[C@@H](Cc1ccccc1)C(=O)O (plate: PM7) | 1400
2 | CC[C@H](C)[C@H](N)C(=O)N[C@@H](CCCN=C(N)N)C(=O)O (plate: PM6) | 9480 (active)
3 | CC[C@H](C)[C@H](N)C(=O)N[C@@H](C)C(=O)O (plate: PM6) | 5290 (active)
4 | NC(=O)C[C@H](NC(=O)[C@@H]1CCCN1)C(=O)O (plate: PM8) | 12900 (active)
5 | CC[C@H](C)[C@H](N)C(=O)N[C@@H](CCC(N)=O)C(=O)O (plate: PM6) | 7450 (active)
6 | NCC(=O)N[C@@H](Cc1ccccc1)C(=O)N[C@@H](Cc1ccccc1)C(=O)O (plate: PM8) | 8980 (active)
7 | N[C@@H](CCC(=O)O)C(=O)N[C@@H](CC(=O)O)C(=O)O (plate: PM6) | 12
8 | O=C(O)CNC(=O)[C@@H]1CCCN1 (plate: PM7) | 10100 (active)
9 | CC(C)[C@H](N)C(=O)N[C@@H](C)C(=O)O (plate: PM8) | 6590 (active)
10 | CC[C@H](C)[C@H](N)C(=O)N[C@@H](Cc1c[nH]c2ccccc12)C(=O)O (plate: PM6) | 1090
11 | CC[C@H](C)[C@H](NC(=O)[C@@H](N)Cc1ccccc1)C(=O)O (plate: PM7) | 8390 (active)
12 | N[C@@H](CCC(=O)O)C(=O)N[C@@H](Cc1ccc(O)cc1)C(=O)O (plate: PM6) | 1140
13 | CSCCC(N)C(=O)NC(CCCN=C(N)N)C(=O)O (stereo not given) (plate: PM7) | 14600 (active)
14 | CC(C)[C@H](N)C(=O)N1CCC[C@H]1C(=O)O (plate: PM8) | 12700 (active)
15 | C[C@H](N)C(=O)N[C@@H](Cc1c[nH]c2ccccc12)C(=O)O (plate: PM6) | 4490 (active)
16 | CC(C)C(NC(=O)C1CCCN1)C(=O)O (stereo not given) (plate: PM8) | 7080 (active)
17 | O=C(O)[C@@H]1CCCN1C(=O)[C@@H]1CCCN1 (plate: PM7) | 10500 (active)
18 | N[C@@H](Cc1ccc(O)cc1)C(=O)N[C@@H](Cc1ccccc1)C(=O)O (plate: PM7) | 6680 (active)
19 | CC(C)C[C@H](NC(=O)[C@@H](N)Cc1c[nH]c2ccccc12)C(=O)O (plate: PM7) | 3760 (active)
20 | CC(C)[C@H](NC(=O)[C@@H](N)Cc1c[nH]c2ccccc12)C(=O)O (plate: PM8) | 3080 (active)

Row | SMILES | respiration area under curve
21 | CC[C@H](C)[C@H](NC(=O)[C@@H]1CCCN1)C(=O)O (plate: PM8) | 7540 (active)
22 | NCC(=O)NCC(=O)O (plate: PM6) | 3270 (active)
23 | C[C@H](N)C(=O)N[C@@H](Cc1ccc(O)cc1)C(=O)O (plate: PM6) | 6830 (active)
24 | NCC(=O)NCC(=O)NCC(=O)O (plate: PM8) | 7740 (active)
25 | CC(C)[C@H](N)C(=O)N[C@@H](Cc1ccc(O)cc1)C(=O)O (plate: PM7) | 8020 (active)
26 | CC(C)CC(N)C(=O)NC(CC(=O)O)C(=O)O (stereo not given) (plate: PM6) | 7510 (active)
27 | N[C@@H](CCC(=O)O)C(=O)N[C@@H](Cc1c[nH]c2ccccc12)C(=O)O (plate: PM6) | 2740 (active)
28 | C[C@@H](NC(=O)CN)C(=O)O (plate: PM8) | 5060 (active)
29 | N[C@@H](Cc1c[nH]c2ccccc12)C(=O)N[C@@H](Cc1c[nH]c2ccccc12)C(=O)O (plate: PM7) | 1430
30 | C[C@H](N)C(=O)N[C@@H](CCC(N)=O)C(=O)O (plate: PM8) | 11600 (active)
31 | CC(C)C[C@H](N)C(=O)N1CCC[C@H]1C(=O)O (plate: PM8) | 9370 (active)
32 | O=C(O)[C@H](Cc1ccccc1)NC(=O)[C@@H]1CCCN1 (plate: PM7) | 7250 (active)
33 | CSCC[C@H](N)C(=O)N[C@@H](CC(=O)O)C(=O)O (plate: PM7) | 4700 (active)
34 | N[C@@H](Cc1c[nH]c2ccccc12)C(=O)N[C@@H](CO)C(=O)O (plate: PM7) | 4810 (active)
35 | N[C@@H](CC(=O)O)C(=O)N[C@@H](CC(=O)O)C(=O)O (plate: PM6) | 119
36 | N[C@@H](CC(=O)O)C(=O)N[C@@H](CCC(=O)O)C(=O)O (plate: PM6) | 291
37 | O=C(O)CC(NC(=O)C1CCCN1)C(=O)O (stereo not given) (plate: PM7) | 4460 (active)
38 | N[C@@H](Cc1ccccc1)C(=O)N[C@@H](CO)C(=O)O (plate: PM7) | 7630 (active)
39 | CSCC[C@H](N)C(=O)N[C@H](C(=O)O)C(C)C (plate: PM7) | 4480 (active)
40 | C[C@H](N)C(=O)N[C@H](C(=O)O)[C@@H](C)O (plate: PM6) | 6750 (active)

Reference: the supplement of paper PMC4206461
